Assay results: PubChem BioAssay (NCI)
This is part of a sample that, as a whole, favours compounds with a hit. Of some 83,000 tested, about 20% had one in any assay.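 Cells were grown in 96-well plates and exposed to the test compound at a single concentration for 48 hours; results are reported as percent growth, with values below 10 considered active.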 Unmarked numbers belong to inactive results. Active and inactive are the calls of the source.

These compounds were tested on HL-60(TB) leukemia (assay: NCI-60 one-dose screen, 48 h (100 = growth as untreated, 0 = no growth, -100 = all killed)). Settings: 10 µM unless noted.

Structure (SMILES)	growth
CC1CCN(C(=O)CSc2nc3sc4c(c3c(=O)[nH]2)CCCC4)CC1	102%
COCCOC(C)C(/C=N/NC(N)=S)=N/NC(N)=S (stereo not given)	81.6%
CN[C@@H](CCCNC(N)=NC/C=C(/C)CCC=C(C)C)C(=O)N(C)[C@@H](CCCNC(N)=NCC=C(C)C)C(=O)N[C@H](C)[C@H](OS(=O)(=O)O)c1ccc(OS(=O)(=O)O)c(COS(=O)(=O)O)c1	83.5%
CCCCCCCOc1cccc(/C=C2/C(=O)N=C3SCCCN32)c1	95.2%
Cc1ccc(C2SCC(=O)N2NC(=O)c2[nH]c3ccc(F)cc3c2-c2ccccc2)cc1 (stereo not given)	78.6%
COc1cc(-c2nc3ccccc3[nH]2)ccc1OCC(=O)N=Nc1c(O)[nH]c2ccccc12	79.8%
C=C1C(=O)O[C@H]2[C@H]1CC/C(COC(=O)n1ccnc1C)=C\CC[C@@]1(C)O[C@@H]21	83.2%
O=C(N/N=C\c1ccccc1O)C1CC1	101%
Cn1ncc2ccc(-c3nc(-c4ccccc4)[nH]c3-c3n[nH]c(=O)n3C3CC3)cc21	84.7%
CCCCc1c(CCC)c(=N)c2ccccc2n1C	77%
Nc1nnc(C(=O)c2cnc3n(c2=O)CCCCC3)s1	110%
OC1Cc2ccccc2C1	100%
c1ccc2nc(N3CCOCC3)c(N3CCCCC3)nc2c1	98.9%
N#CC1=C(N)Oc2c(ccc3ccccc23)C1c1cc(=O)oc2ccc(Cl)cc12 (stereo not given)	-10.1% (active)
C=CC(=O)N1CCC(Oc2cc3c(Nc4ccc(Cl)c(Cl)c4F)ncnc3cc2OC)CC1	24.7%
COc1cc(/C=C2\CN(S(=O)(=O)c3ccc(C)cc3)C/C(=C\c3cc(CN4CCCCC4)c(O)c(OC)c3)C2=O)cc(CN2CCCCC2)c1O	-37.2% (active)
O=C(/C=C/c1ccccc1)N(C1CCCCC1)C1CCCCC1	74%
Cc1cccc(Cc2cnc(NC(=O)CCCOc3ccc(Cl)cc3)s2)c1	-34.2% (active)
C1CCc2onc(-c3noc4c3CCCCC4)c2CC1	102%
CC(Br)C(O)c1cc2c(cc1Br)OCO2 (stereo not given)	105%

Structure (SMILES)	growth
COc1cc2nc(Nc3cccc(C(=O)O)c3)nc(N)c2cc1OC	109%
NS(=O)(=O)c1ccc(-c2cc(-c3nnc(SCC(=O)Nc4ccc(C(=O)/C=C/c5ccc(Cl)cc5)cc4)n3-c3ccccc3)c3ccccc3n2)cc1	92.2%
Cc1c(Cl)cccc1NS(=O)(=O)c1ccccc1	113%
Clc1nc(Oc2ccccc2)nc(-c2cn(-c3ccccc3)c3ccccc23)n1	63.2%
COc1ccc2[nH]c(O)c(/C=c3/ccc4c(c3)N=C(c3ccc(F)cc3)N=4)c2c1	99.9%
COc1ccc(Cn2cc(COc3cc(/C=C/C(=O)c4cc(OC)c(OC)c(OC)c4)ccc3OC)nn2)cc1	80.3%
COc1ccc(C2=CN3CC=CC3CC2=O)cc1 (stereo not given)	106%
Cc1nc2cc(O)c(O)cc2cc1Oc1ccc(NC(=O)Nc2ccc(Cl)c(Cl)c2)cc1	96.8%
COc1cc2c(/C=C3\C(=O)Nc4ccc(Br)cc43)c(Cl)n(C)c2cc1C	-13.1% (active)
COc1ccc(OC)c(Cn2cc3c(c2-c2ccccc2)CCc2cnoc2-3)c1	32.2%
COc1ccc2c(c1)c(-c1noc(C(=O)c3cn(C)c4ncc(Br)cc34)n1)cn2C	98.2%
CC(=O)N(O)c1ccc(/C=C/c2ccccc2)cc1	23.4%
COc1ccc(C2C(N)=NNC2c2cccc(O)c2)cc1 (stereo not given)	97.9%
c1ccc2[nH]c(-c3ccc(OCCCCCOc4ccc(-c5nc6ccccc6[nH]5)cc4)cc3)nc2c1	-45.7% (active)
O=C(Nc1ccccc1)Nc1ncnc2c1ncn2-c1ccccc1	100%
Nc1cc2nc3ccccc3sc-2cc1=O	6.95% (active)
CN(Cc1ccccc1)c1nc(Cl)c(C2CC(c3ccc4c(c3)OCO4)=NN2c2cc(Cl)cc(Cl)c2)s1 (stereo not given)	105%
COCCCNC(=O)c1nnn2c1nc(N)c1cc(Cl)ccc12	93.7%
COCCOc1cc2ncnc(N3CCN(c4cc(S(C)(=O)=O)c(C)cc4Cl)CC3)c2cc1OCCOC	97.4%
Nc1cccc2c1C(=O)c1cccc(NC(=O)c3ccccc3)c1C2=O	1.36% (active)
